Assay results: PubChem BioAssay AID372 (MTDP, 2006)
Hit rate of the full screen: of about 100,000 compounds, about 770 (0.77%) were called active. This is one part of a sample in which actives are shown more often than they occur. Unmarked numbers belong to inactive results. Rule as the data show it: active = inhibition above about 50%; inactive = the rest.

These compounds were tested against Gag-Pol polyprotein (Human immunodeficiency virus type 1 group M subtype B (isolate HXB2)) (UniProt P04585) (assay: RNase H inhibition, HIV 1 Gag Pol polyprotein, FRET biochemical assay, screening (AID 372)). Conditions: HIV-1 RT RNase H, FRET RNA/DNA substrate fluorescence; at 10 µM; stronger effect = higher value.

First: CCOc1cc(C(=O)NCc2ccccc2OC)cc(OCC)c1OCC
Second: CCOc1cc(C)cc2oc(=O)c(Cc3ccccc3)c(C)c12
The inhibition of the first is lower: 2% for the first, 46% for the second.

Going from `Cc1ccc(C(=O)NNC(=S)NC(C)(C)C)cc1` to `Cc1ccc(CNC(=O)C(=O)NCC2CCCO2)cc1` (stereo not drawn), the inhibition rises from 6% to 9%.

First: Cc1ccc(NC(=O)CC2SC(=Nc3ccccc3)N(c3ccccc3)C2=O)cc1 (stereo not drawn)
Second: O=C(CC1SC(=Nc2ccccc2)N(c2ccccc2)C1=O)Nc1ccc(F)cc1 (stereo not drawn)
The inhibition of the first is lower: 5% for the first, 14% for the second.

Going from `O=C(N/C(=C/c1cccc(Br)c1)C(=O)N1CCOCC1)c1ccccc1` to `O=C(NCC1CCCO1)/C(=C/c1cccc(Oc2ccccc2)c1)NC(=O)c1ccccc1` (stereo not drawn), the inhibition falls from 5% to 0%.

First: CC(C)Cc1nnc(NC(=O)c2ccccc2I)s1
Second: Cc1sc(NC(=O)c2ccccc2C(=O)O)c(C#N)c1C
The inhibition of the first is lower: 0% for the first, 3% for the second.

First: CCOC(=O)N1CCN(CCC(=O)Nc2ccc3c(c2)OCO3)CC1
Second: O=C(CCc1ccccc1)Nc1cc(C(=O)O)cc(C(=O)O)c1
The inhibition of the first is lower: 16% for the first, 36% for the second.

Compared with `Cc1cc2nn(-c3ccccc3)nc2cc1NC(=O)c1cccc([N+](=O)[O-])c1C`, `Cc1ccc(-n2nc3cc(C)c(NC(=O)c4ccccc4[N+](=O)[O-])cc3n2)cc1` is lower in inhibition: 16% for the first, 15% for the second.

Compared with `COc1ccc(-n2nc3cc(C)c(NC(=O)/C=C/c4ccccc4)cc3n2)cc1`, `Cc1cc2nn(-c3ccccc3)nc2cc1NC(=O)/C=C/c1ccccc1` is lower in inhibition: 42% for the first, 12% for the second.

Compared with `Cc1ccc(-n2nc3cc(C)c(NC(=O)c4ccccc4Br)cc3n2)cc1`, `Cc1cc2nn(-c3ccc(Cl)cc3)nc2cc1NC(=O)c1ccccc1C` is higher in inhibition: 4% for the first, 36% for the second.

Compared with `Cc1ccc(-n2nc3cc(C)c(NC(=O)c4ccc(Cl)cc4Cl)cc3n2)cc1`, `Cc1ccc(-n2nc3cc(C)c(NC(=O)c4cc(Cl)ccc4Cl)cc3n2)cc1` is higher in inhibition: 1% for the first, 5% for the second.

First: Cc1cc2nn(-c3ccccc3)nc2cc1NC(=O)c1ccc(Cl)cc1Cl
Second: Cc1cc2nn(-c3ccccc3)nc2cc1NC(=O)c1ccc([N+](=O)[O-])cc1Cl
The inhibition of the first is higher: 41% for the first, 22% for the second.

First: Cc1ccc(OCCOc2ccc(Br)cc2/C=C2\SC(=S)NC2=O)c(C)c1
Second: CSc1ccc(/C=C2\C(=O)NC(=O)N(c3ccc(Br)c(C)c3)C2=O)cc1
The inhibition of the first is higher: 46% for the first, 0% for the second.

Compared with `O=C(COC(=O)c1ccccc1Cl)c1ccc(Cl)cc1Cl`, `CC(=O)Nc1cc(C(N)=O)c(Cl)cc1Cl` is lower in inhibition: 43% for the first, 1% for the second.

Compared with `CCOC(=O)C1=C(C)N=c2s/c(=C/c3ccc(-c4cc([N+](=O)[O-])ccc4OC)o3)c(=O)n2C1c1cccs1` (stereo not drawn), `Cc1ccc(-n2nc3cc(C)c(NC(=O)c4ccc([N+](=O)[O-])cc4Cl)cc3n2)cc1` is lower in inhibition: 8% for the first, 0% for the second.

First: CC(O)c1cccc(NC(=O)c2nn3c(c2Cl)NC(c2cccs2)CC3C(F)(F)F)c1 (stereo not drawn)
Second: COc1ccc(-n2nc3cc(C)c(NC(=O)c4cc(Cl)ccc4Cl)cc3n2)cc1
The inhibition of the first is lower: 6% for the first, 35% for the second.

Going from `COc1ccc(-c2cc(-c3ccccc3)nc(-c3ccc(C)o3)c2)cc1` to `COc1cccc(-c2nc(-c3cccc([N+](=O)[O-])c3)no2)c1`, the inhibition falls from 16% to 5%.

Compared with `O=[N+]([O-])c1cccc(-n2nncc2C23CC4CC(CC(C4)C2)C3)c1`, `O=C(Nc1ncc(Cc2cccc([N+](=O)[O-])c2)s1)c1cccc([N+](=O)[O-])c1` is lower in inhibition: 19% for the first, 11% for the second.

Going from `CC(=O)Oc1cc(C)cc2oc(=O)c(Cc3ccccc3)c(C)c12` to `COc1cc(C)cc2oc(=O)c(Cc3ccccc3)c(C)c12`, the inhibition falls from 23% to 22%.

`Cc1cc(OCC(=O)O)c2c(C)c(Cc3ccccc3)c(=O)oc2c1` and `Cc1ccc(/C(O)=C2\C(=O)C(=O)N(CCCC(=O)O)C2c2ccc(F)cc2)cc1` (stereo not drawn) are the same in inhibition: 4% for the first, 4% for the second.

Compared with `O=C(N/N=C/c1ccc(O)cc1O)c1cc(Br)cc(Br)c1O`, `CC(=O)C(=Nc1ccc(C)cc1C)NNc1ccc(Cl)c(C(N)=O)c1` is lower in inhibition: 12% for the first, 11% for the second.

First: COC(=O)c1cc(C(=O)NC2CCSC2=O)cc([N+](=O)[O-])c1 (stereo not drawn)
Second: O=C(Nc1cc(C(=O)Nc2ccccc2-c2ccccc2)cc(C(=O)Nc2ccccc2-c2ccccc2)c1)c1ccc([N+](=O)[O-])cc1
The inhibition of the first is lower: 10% for the first, 19% for the second.

Going from `C=CCNC(=O)CN(c1cccc(OC)c1)S(=O)(=O)c1ccccc1` to `O=C(CN1CCSCC1)N/N=C/c1ccc(-c2ccccc2)cc1`, the inhibition rises from 0% to 7%.

First: CC(=O)Nc1ccc(N=Cc2cccc(C)c2)cc1
Second: Cc1ccc(N2C(=O)/C(=C/c3ccc(O)cc3)C(=O)NC2=S)cc1
The inhibition of the first is lower: 4% for the first, 6% for the second.

For `COc1cc(C=C2C(=O)N(c3ccc(C)cc3)C(=S)N(c3ccc(C)cc3)C2=O)ccc1O`, the inhibition was 0%.

In the case of `O=C(CC1SC(=Nc2ccccc2)N(c2ccccc2)C1=O)Nc1ccccc1` (stereo not drawn), the inhibition is reported as 58% (active).
For `Cc1cc2nn(-c3ccccc3)nc2cc1NC(=O)/C=C/c1ccc(Cl)cc1`, the inhibition was 54% (active).
With `Cc1ccc(-n2nc3cc(C)c(NC(=O)c4cccc([N+](=O)[O-])c4C)cc3n2)cc1` the inhibition was 51% (active).
For `Cc1cc2nn(-c3ccc(Cl)cc3)nc2cc1NC(=O)c1ccccc1Br`, the inhibition was 52% (active).
For `Cc1cc2nn(-c3ccc(Cl)cc3)nc2cc1NC(=O)c1ccc(Cl)cc1Cl`, the inhibition was 58% (active).
In the case of `Cc1cc2nn(-c3ccc(Cl)cc3)nc2cc1NC(=O)c1ccc([N+](=O)[O-])cc1Cl`, the inhibition is reported as 50% (active).
For `Cc1cc2nn(-c3ccc(Cl)cc3)nc2cc1NC(=O)c1cc(Cl)ccc1Cl`, the inhibition was 52% (active).
In the case of `Cc1cc(OC(=O)C2CC2)c2c(C)c(Cc3ccccc3)c(=O)oc2c1`, the inhibition is reported as 55% (active).
With `CCCOc1cc(C)cc2oc(=O)c(Cc3ccccc3)c(C)c12` the inhibition was 56% (active).
With `CC(=O)C(=Nc1ccc(C)cc1C)NNc1cc(C(N)=O)c(Cl)cc1Cl` the inhibition was 70% (active).
`Cc1ccc(N2C(=O)C(=Cc3ccc(O)cc3)C(=O)N(c3ccc(C)cc3)C2=S)cc1` was tested, and the inhibition was 56% (active).
